From the supplement of paper PMC10382584, “Macrocyclization of linear molecules by deep learning to facilitate macrocyclic drug candidates discovery” (Nature Communications, 2023) come the findings set out here.

Chain of UniProt Q14004 (Q14004 whole entry, looked up): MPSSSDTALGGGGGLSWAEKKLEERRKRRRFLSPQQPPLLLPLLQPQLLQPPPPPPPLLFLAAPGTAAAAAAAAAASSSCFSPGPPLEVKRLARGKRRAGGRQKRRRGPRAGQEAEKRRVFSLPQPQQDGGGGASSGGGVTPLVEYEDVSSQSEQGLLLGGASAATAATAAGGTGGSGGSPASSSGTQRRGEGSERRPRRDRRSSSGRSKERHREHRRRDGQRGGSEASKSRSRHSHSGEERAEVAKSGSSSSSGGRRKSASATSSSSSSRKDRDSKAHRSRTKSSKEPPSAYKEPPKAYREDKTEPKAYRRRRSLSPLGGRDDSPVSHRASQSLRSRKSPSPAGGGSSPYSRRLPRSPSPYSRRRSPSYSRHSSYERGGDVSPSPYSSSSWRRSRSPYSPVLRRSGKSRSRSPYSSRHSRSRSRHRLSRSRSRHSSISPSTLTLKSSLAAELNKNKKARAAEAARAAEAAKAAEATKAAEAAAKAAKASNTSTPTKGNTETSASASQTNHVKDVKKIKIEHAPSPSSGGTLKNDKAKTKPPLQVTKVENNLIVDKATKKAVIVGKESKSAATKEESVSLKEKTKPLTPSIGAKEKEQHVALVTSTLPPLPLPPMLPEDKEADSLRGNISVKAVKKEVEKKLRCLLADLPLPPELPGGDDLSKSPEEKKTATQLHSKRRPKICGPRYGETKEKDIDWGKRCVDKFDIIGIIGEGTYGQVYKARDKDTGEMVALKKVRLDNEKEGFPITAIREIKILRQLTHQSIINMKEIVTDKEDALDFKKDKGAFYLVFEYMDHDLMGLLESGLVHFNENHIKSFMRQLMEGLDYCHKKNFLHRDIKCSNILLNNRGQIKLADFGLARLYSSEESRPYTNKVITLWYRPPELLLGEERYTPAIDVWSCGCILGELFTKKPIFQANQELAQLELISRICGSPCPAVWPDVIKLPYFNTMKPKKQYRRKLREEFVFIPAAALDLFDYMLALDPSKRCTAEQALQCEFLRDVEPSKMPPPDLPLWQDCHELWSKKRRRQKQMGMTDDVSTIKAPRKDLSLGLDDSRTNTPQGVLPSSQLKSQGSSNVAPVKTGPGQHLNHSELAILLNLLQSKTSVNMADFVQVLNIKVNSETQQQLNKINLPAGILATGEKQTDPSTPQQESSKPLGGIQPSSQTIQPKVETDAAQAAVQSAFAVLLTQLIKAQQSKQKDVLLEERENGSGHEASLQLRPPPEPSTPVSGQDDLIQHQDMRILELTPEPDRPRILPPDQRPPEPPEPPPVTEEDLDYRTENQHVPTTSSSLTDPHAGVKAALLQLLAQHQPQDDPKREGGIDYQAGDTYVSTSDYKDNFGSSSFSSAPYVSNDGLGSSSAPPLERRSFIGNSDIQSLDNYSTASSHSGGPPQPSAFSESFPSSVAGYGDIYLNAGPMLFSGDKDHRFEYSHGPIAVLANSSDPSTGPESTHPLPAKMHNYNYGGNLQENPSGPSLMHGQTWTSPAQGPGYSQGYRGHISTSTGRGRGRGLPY
Chain of UniProt Q9BUB5 (Q9BUB5 whole entry, looked up): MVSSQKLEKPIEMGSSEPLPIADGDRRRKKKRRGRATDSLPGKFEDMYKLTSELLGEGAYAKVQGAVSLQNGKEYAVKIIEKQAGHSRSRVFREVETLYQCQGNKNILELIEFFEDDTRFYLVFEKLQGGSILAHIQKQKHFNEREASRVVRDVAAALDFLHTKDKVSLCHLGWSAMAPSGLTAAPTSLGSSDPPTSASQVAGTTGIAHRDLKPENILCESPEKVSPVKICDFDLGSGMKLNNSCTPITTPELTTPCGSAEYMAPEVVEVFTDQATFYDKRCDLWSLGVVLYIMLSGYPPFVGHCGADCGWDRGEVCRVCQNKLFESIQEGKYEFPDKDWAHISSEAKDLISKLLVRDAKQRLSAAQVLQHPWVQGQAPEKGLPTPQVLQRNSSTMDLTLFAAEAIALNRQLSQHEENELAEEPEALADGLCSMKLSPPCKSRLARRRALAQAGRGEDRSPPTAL
Chain of UniProt Q13976 (Q13976 whole entry): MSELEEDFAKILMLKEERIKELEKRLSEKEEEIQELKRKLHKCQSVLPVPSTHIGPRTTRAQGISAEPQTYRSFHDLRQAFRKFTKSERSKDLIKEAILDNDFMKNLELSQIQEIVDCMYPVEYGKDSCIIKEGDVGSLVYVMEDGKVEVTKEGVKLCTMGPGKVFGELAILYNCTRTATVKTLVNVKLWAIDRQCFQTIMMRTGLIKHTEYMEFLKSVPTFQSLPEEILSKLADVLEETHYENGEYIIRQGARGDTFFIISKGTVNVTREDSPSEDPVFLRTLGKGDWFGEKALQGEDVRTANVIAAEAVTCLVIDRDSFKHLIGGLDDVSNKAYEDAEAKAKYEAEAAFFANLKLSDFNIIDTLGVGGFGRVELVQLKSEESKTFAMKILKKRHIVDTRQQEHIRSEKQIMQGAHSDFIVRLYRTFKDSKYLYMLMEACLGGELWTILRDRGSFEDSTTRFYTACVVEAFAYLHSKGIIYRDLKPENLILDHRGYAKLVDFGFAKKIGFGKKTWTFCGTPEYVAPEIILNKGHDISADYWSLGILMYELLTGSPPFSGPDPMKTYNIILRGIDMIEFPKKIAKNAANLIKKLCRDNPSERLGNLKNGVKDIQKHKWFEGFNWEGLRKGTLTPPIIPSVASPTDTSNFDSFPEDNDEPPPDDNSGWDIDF
Chain of UniProt P08581 (P08581 whole entry Y1235D, looked up): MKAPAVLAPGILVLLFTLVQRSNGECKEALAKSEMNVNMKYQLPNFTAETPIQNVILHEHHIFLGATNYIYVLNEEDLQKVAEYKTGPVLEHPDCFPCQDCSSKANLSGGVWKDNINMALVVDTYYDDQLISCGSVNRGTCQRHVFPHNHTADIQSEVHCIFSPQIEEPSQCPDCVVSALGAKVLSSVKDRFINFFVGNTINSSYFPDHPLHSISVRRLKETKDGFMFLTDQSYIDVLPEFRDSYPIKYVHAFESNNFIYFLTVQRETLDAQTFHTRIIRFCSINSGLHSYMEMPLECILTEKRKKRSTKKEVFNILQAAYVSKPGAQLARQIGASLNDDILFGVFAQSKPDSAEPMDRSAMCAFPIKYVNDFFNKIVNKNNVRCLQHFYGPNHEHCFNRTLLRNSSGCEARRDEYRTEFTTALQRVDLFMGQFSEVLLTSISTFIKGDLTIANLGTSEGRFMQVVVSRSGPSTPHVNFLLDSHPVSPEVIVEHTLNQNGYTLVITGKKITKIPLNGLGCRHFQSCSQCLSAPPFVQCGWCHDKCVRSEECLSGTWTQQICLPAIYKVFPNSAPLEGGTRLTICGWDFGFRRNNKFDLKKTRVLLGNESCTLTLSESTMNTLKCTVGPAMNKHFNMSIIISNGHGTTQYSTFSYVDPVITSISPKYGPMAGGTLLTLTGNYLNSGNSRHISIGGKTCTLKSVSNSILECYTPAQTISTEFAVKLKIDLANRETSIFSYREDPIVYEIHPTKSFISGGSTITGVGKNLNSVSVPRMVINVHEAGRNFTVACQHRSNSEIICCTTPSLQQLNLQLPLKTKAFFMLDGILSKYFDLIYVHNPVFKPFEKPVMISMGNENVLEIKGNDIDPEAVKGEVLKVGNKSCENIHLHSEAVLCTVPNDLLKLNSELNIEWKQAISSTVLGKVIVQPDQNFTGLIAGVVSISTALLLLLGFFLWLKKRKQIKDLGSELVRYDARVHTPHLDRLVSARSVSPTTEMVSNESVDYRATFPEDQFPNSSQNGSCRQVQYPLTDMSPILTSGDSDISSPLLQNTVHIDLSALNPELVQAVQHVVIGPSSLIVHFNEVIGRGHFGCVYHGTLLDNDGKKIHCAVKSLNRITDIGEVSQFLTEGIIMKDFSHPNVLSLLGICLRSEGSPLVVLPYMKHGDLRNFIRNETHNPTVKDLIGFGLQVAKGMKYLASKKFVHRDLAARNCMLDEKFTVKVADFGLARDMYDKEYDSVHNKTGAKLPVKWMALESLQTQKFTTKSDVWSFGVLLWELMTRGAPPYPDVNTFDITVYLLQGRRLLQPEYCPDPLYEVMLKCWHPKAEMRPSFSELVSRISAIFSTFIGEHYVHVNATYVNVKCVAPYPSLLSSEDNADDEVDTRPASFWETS
Chain of UniProt Q9Y463 (Q9Y463 whole entry, looked up): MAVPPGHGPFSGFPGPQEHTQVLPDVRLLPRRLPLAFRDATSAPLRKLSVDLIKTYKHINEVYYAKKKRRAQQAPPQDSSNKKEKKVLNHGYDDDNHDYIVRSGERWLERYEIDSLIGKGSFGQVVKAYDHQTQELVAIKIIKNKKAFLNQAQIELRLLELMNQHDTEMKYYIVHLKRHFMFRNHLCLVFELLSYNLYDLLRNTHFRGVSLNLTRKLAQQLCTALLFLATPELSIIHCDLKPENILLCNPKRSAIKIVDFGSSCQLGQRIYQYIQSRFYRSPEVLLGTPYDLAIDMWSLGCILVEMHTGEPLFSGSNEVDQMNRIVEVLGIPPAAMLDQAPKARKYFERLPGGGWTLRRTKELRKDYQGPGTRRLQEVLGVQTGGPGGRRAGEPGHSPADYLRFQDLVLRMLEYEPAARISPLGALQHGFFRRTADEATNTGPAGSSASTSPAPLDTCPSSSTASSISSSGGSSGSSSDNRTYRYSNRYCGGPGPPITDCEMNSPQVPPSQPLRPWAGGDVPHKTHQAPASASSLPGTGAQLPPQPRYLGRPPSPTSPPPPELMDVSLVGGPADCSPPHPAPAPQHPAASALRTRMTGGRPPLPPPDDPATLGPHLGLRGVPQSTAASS
Chain of UniProt Q8TBX8 (Q8TBX8 whole entry): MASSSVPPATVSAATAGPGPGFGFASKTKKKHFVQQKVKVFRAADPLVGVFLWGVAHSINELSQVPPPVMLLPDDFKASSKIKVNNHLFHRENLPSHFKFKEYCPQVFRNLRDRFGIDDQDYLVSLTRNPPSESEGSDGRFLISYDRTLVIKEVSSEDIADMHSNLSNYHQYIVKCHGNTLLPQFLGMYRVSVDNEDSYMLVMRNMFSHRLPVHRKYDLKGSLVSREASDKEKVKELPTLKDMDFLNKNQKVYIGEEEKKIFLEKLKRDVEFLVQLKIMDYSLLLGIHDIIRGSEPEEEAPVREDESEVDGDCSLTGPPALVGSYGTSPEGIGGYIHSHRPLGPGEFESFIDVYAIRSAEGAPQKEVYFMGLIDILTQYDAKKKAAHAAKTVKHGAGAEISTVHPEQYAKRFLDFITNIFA

Compound in the assay: Cc1cnc(Nc2ccc(OCCN3CCCC3)cc2)nc1Nc1cccc(S(=O)(=O)NC(C)(C)C)c1 [Fedratinib]
Nature of the assay: percent of DMSO control binding (KINOMEscan); higher = weaker binding / less inhibition; extreme values may be limits of the assay. Particulars: concentration: 100 nM.
PRKD3 (UniProt O94806): the “percent of DMSO control binding” value was determined as 100%.
In the case of ERBB2 (UniProt P04626) it was 73%.
In the case of FLT1 (UniProt P17948) it was 100%; in that of CDK4-cyclinD3 (UniProt P11802), 90%; in that of MAP3K15 (UniProt Q6ZN16), 61%.
In the case of IKK-epsilon (UniProt Q14164) it was 57%.
Turning to LATS2 (UniProt Q9NRM7), the “percent of DMSO control binding” value amounted to 89%.
As for DYRK1B (UniProt Q9Y463), the figure is 97%; as for TAOK3 (UniProt Q9H2K8), 60%; as for CAMK1B (UniProt Q6P2M8), 66%.
As for OSR1 (UniProt O95747), the figure is 91%.
In the case of LTK (UniProt P29376) it was 100%.
Consider GCN2(Kin.Dom.2,S808G), for which the “percent of DMSO control binding” value worked out at 61%.
On to CDC2L5 (UniProt Q14004), for which the “percent of DMSO control binding” value was 78%.
As to FLT4 (UniProt P35916), the “percent of DMSO control binding” value amounted to 100%.
Turning to ALK(L1196M) (UniProt Q9UM73), the “percent of DMSO control binding” value amounted to 67%.
As for SGK3 (UniProt Q96BR1), the figure is 91%.
As for EGFR(S752-I759del) (UniProt P00533), the figure is 88%; as for PRKCH, 100%; as for MKNK1 (UniProt Q9BUB5), 88%.
Take WNK1 (UniProt Q9H4A3): the “percent of DMSO control binding” value is 100%.
In the case of MLK1 (UniProt P80192) it was 96%; in that of PIP5K2C (UniProt Q8TBX8), 100%.
In the case of TAK1 (UniProt O43318) it was 81%; in that of ERBB3 (UniProt P21860), 97%; in that of “JAK1(JH2domain-pseudokinase) (UniProt P23458)”, 80%.
In the case of RSK4(Kin.Dom.1-N-terminal) it was 70%; in that of CTK (UniProt P42679), 74%; in that of MET(Y1235D) (UniProt P08581), 100%.
Turning to MEK2 (UniProt P36507), the “percent of DMSO control binding” value was found to be 66%.
For PRKG1 (UniProt Q13976), the “percent of DMSO control binding” value was found to be 100%.
As for PRKCQ (UniProt Q04759), the figure is 100%; as for PFCDPK1(P.falciparum), 100%.
Consider PKN2 (UniProt Q16513), for which the “percent of DMSO control binding” value was 100%.
In the case of ERBB4 (UniProt Q15303) it was 100%.
For the target PIK3CG (UniProt P48736), the “percent of DMSO control binding” value was found to be 100%.
As to DCAMKL2 (UniProt Q8N568), the “percent of DMSO control binding” value stood at 97%.
